From the supplement of paper PMC4206461
A number with no mark means an inactive call.

Legend:
[1] = tested on: Pseudomonas aeruginosa PA14 dppA1-A5 penta mutant + pBBR5.DppA1 (PA14_58350); test: respiration area under curve with compound as sole nitrogen source, 24 h (OmniLog AUC (arbitrary units)); higher = more respiration / better utilisation as nitrogen source, active = 2000 or more
Description: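 Biolog Phenotype MicroArray plates PM6-PM8: each di/tripeptide is the sole nitrogen source. Tetrazolium reduction was read in the OmniLog for 24 h at 37°C and summarised as area under the respiration curve (arbitrary units). Values below 2000 count as no respiration. Strain is the SBP penta mutant complemented with DppA1 on a plasmid under its native promoter. Lys/His/Cys peptides are excluded.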

[2] = tested on: Pseudomonas aeruginosa PA14 wild type; test: as above
Description: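 Biolog Phenotype MicroArray plates PM6-PM8: each di/tripeptide is the sole nitrogen source (IF-0 medium with succinate/ferric citrate and dye mix A). Tetrazolium reduction was read in the OmniLog every 15 min for 24 h at 37°C and summarised as area under the respiration curve (arbitrary units). The paper counts values below 2000 as no respiration and above 8000 as solid respiration. Replicate datasets are averaged.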

[3] = tested on: Pseudomonas aeruginosa PA14 dppBCDF deletion mutant; test: respiration area under curve with compound as sole nitrogen source, 24 h (OmniLog AUC (arbitrary units)); higher = more respiration / better utilisation as nitrogen source, active = 2000 or more; extreme values may be limits of the assay
Description: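 Biolog Phenotype MicroArray plates PM6-PM8: each di/tripeptide is the sole nitrogen source. Tetrazolium reduction was read in the OmniLog every 15 min for 24 h at 37°C and summarised as area under the respiration curve (arbitrary units). Values below 2000 count as no respiration. Strain is the dipeptide ABC transporter deletion mutant.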

Row | SMILES | respiration area under curve [1] | respiration area under curve [2] | respiration area under curve [3]
1 | CC(C)[C@H](N)C(=O)N1CCC[C@H]1C(=O)O (plate: PM8) | 10300 (active) | 12700 (active) | 0
2 | C[C@@H](O)[C@H](N)C(=O)N[C@@H](CCCN=C(N)N)C(=O)O (plate: PM7) | 14200 (active) | 15400 (active) | 13800 (active)
3 | N[C@@H](Cc1ccc(O)cc1)C(=O)NCC(=O)O (plate: PM7) | 8600 (active) | – | 3760 (active)
4 | C[C@H](N)C(=O)N[C@@H](Cc1c[nH]c2ccccc12)C(=O)O (plate: PM6) | 3700 (active) | – | 3230 (active)
5 | CC[C@H](C)[C@H](NC(=O)CNC(=O)CN)C(=O)O (plate: PM8) | – | 10400 (active) | 1
6 | NC(N)=NCCC[C@H](N)C(=O)N[C@@H](CO)C(=O)O (plate: PM6) | 7830 (active) | – | 8440 (active)
7 | CSCCC(NC(=O)C(N)CC(C)C)C(=O)O (stereo not drawn) (plate: PM6) | 1220 | – | 686
8 | C[C@@H](N)C(=O)NCC(=O)O (plate: PM8) | 5420 (active) | 6030 (active) | 0
9 | CC[C@H](C)[C@H](NC(=O)[C@@H]1CCCN1)C(=O)O (plate: PM8) | 4410 (active) | 7540 (active) | 1
10 | CSCC[C@H](N)C(=O)N[C@@H](CCC(N)=O)C(=O)O (plate: PM7) | 8220 (active) | – | 3640 (active)
11 | CC(C)C[C@H](N)C(=O)N[C@@H](C)C(=O)O (plate: PM6) | 7500 (active) | 9330 (active) | 7270 (active)
12 | C[C@H](NC(=O)CCN)C(=O)O (plate: PM8) | 4280 (active) | 6440 (active) | 0
13 | CC[C@H](C)[C@H](NC(=O)CN)C(=O)O (plate: PM8) | 4580 (active) | – | 1250
14 | CSCC[C@H](N)C(=O)N[C@@H](CCC(=O)O)C(=O)O (plate: PM7) | 1490 | 1960 | 0
15 | CC[C@H](C)[C@H](NC(=O)[C@@H](N)Cc1ccccc1)C(=O)O (plate: PM7) | 7890 (active) | – | 6010 (active)
16 | CCC(C)C(N)C(=O)NC(CC(N)=O)C(=O)O (stereo not drawn) (plate: PM8) | 7760 (active) | 9360 (active) | 488

Row | SMILES | respiration area under curve [1] | respiration area under curve [2] | respiration area under curve [3]
17 | C[C@H](NC(=O)CNC(=O)CN)C(=O)O (plate: PM8) | 4350 (active) | 11300 (active) | 102
18 | CSCCC(N)C(=O)NC(CCSC)C(=O)O (stereo not drawn) (plate: PM7) | 0 | 0 | 0
19 | CC(C)[C@H](N)C(=O)N[C@@H](CC(N)=O)C(=O)O (plate: PM7) | 10400 (active) | 12300 (active) | 5280 (active)
20 | CSCC[C@H](N)C(=O)N[C@H](C(=O)O)[C@@H](C)O (plate: PM8) | 1950 | – | 211
21 | C[C@@H](NC(=O)CN)C(=O)O (plate: PM8) | 3490 (active) | – | 0
22 | C[C@@H](O)[C@H](N)C(=O)N[C@@H](CCC(N)=O)C(=O)O (plate: PM8) | 10400 (active) | 12100 (active) | 454
23 | C[C@H](N)C(=O)N[C@@H](CC(N)=O)C(=O)O (plate: PM6) | 7840 (active) | – | 6980 (active)
24 | NCC(=O)N[C@H](CC(=O)O)C(=O)O (plate: PM8) | 0 | 0.2 | 0
25 | N[C@@H](CO)C(=O)N[C@@H](CO)C(=O)O (plate: PM7) | 6490 (active) | – | 988
26 | CSCC[C@H](N)C(=O)N[C@@H](CC(=O)O)C(=O)O (plate: PM7) | 4440 (active) | – | 1590
27 | CC(C)C[C@@H](N)C(=O)N[C@H](CC(C)C)C(=O)O (plate: PM8) | 0 | 0 | 0
28 | N[C@@H](CCC(=O)O)C(=O)N[C@@H](Cc1ccc(O)cc1)C(=O)O (plate: PM6) | 1030 | – | 44
29 | CC(C)C[C@H](N)C(=O)N[C@H](C(=O)O)C(C)C (plate: PM7) | 10300 (active) | 9910 (active) | 9340 (active)
30 | CC(C)[C@H](N)C(=O)N[C@@H](CC(=O)O)C(=O)O (plate: PM7) | 6440 (active) | – | 18
31 | NC(N)=NCCC[C@H](NC(=O)[C@@H](N)Cc1c[nH]c2ccccc12)C(=O)O (plate: PM7) | 12000 (active) | 13500 (active) | 11800 (active)
